“And” between values parts separate entries of the source, which are not always exact repeats. Equal entries are not always repeated. Inconclusive results are not listed. The source made the active and inactive calls. Unless noted, calls come from the whole dose curve; as a rule, active = well fitted curve in the direction sought with a large enough effect; inconclusive = small, poorly fitted or top-dose-only effect, or another doubt; inactive = no such curve, though single readings can be large; an effect the other way counts as inactive or inconclusive.
Legend:
[1] = Cell Viability - BJ (AID 421; calls by dose curve;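 note: potency is the fitted concentration of half-maximal effect; cells exposed to compound for 40 hours at 37 °C before readout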); settings: BJ fibroblast viability, qHTS
Method in brief: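 Normal human BJ foreskin fibroblasts, 1500/well in complete medium, treated 40 hr at 37 °C. Cellular ATP by CellTiter-Glo luminescence; normalized to DMSO and 100 uM tamoxifen, AC50 from Hill fit.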

[2] = Cell Viability - HepG2 (AID 433; calls by dose curve;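 note: potency is the fitted concentration of half-maximal effect; potency for ATP loss meaning cytotoxicity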); settings: qHTS
Method in brief: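 HepG2 cells, 1500 per well, treated 40 hr at 37 °C in complete medium; viability from intracellular ATP by CellTiter-Glo luminescence. Normalized to DMSO and 100 uM tamoxifen; AC50 from Hill fit of qHTS concentration-response.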

[3] = Cell Viability - MRC5 (AID 434; calls by dose curve;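 note: potency is the fitted concentration of half-maximal effect; potency reflects cytotoxicity seen as loss of intracellular ATP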); settings: MRC5 lung fibroblast viability, qHTS
Method in brief: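 MRC5 normal human lung fibroblasts, 1500 cells/well, exposed to compound for 40 hr at 37 C. Cellular ATP was read by CellTiter-Glo luminescence; data normalized to DMSO and 100 uM tamoxifen, with AC50 from Hill fits.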

[4] = Cell Viability - SK-N-SH (AID 435; calls by dose curve;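 note: potency is the fitted concentration of half-maximal effect; compound exposure lasted 40 h at 37 °C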); settings: SK-N-SH neuroblastoma cell viability qHTS
Method in brief: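 SK-N-SH neuroblastoma cells (1500/well) treated 40 h at 37 °C in complete medium; viability read as cellular ATP by CellTiter-Glo luminescence. Normalized to DMSO and 100 uM tamoxifen; AC50 from Hill fits of qHTS concentration-response.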

[5] = Cell Viability - NIH 3T3 (AID 541); settings: NIH 3T3 cell viability, qHTS; activity change, negative = cytotoxicity: at 92.2 µM (top of the series);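 note: plate controls were DMSO alone for no effect and tamoxifen positive control for full effect; nearly all actives have a fitted effect of over 25% in size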
Method in brief: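 NIH 3T3 mouse embryo fibroblasts (1000 cells/well) were plated in complete medium and treated with compound for 40 hr at 37 °C. Viability was read as intracellular ATP by CellTiter-Glo luminescence; AC50 values came from Hill-equation fits of concentration-response data.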

[6] = Cell Viability - HUV-EC-C (AID 542); settings: HUV-EC-C endothelial cell viability, qHTS; series mostly up to 92.2 µM; note: % is set by controls: 0 for no effect and ±100 for the full control effect; nearly all actives have a fitted effect of over 35% in size
Method in brief: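 HUV-EC-C normal human vascular endothelial cells, 1000 cells/well, pre-incubated 5 hr at 37 °C, then exposed to compounds for 40 hr at 37 °C in complete medium. Viability measured as intracellular ATP by CellTiter-Glo luminescence; AC50 from Hill fits.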

[7] = Cell Viability - H-4-II-E (AID 543); settings: H-4-II-E rat hepatoma viability; series mostly up to 92.2 µM; note: % is set by controls: 0 for no effect and ±100 for the full control effect; nearly all actives have a fitted effect of over 35% in size
Method in brief: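 Rat hepatoma H-4-II-E cells (1500/well) were plated, incubated 5 hr at 37 °C, then exposed to compounds for 40 hr at 37 °C. Cellular ATP was read by CellTiter-Glo luminescence; AC50 came from Hill-equation fits of concentration-response data.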

[8] = Cell Viability - SH-SY5Y (AID 544); settings: SH-SY5Y neuroblastoma cell viability; viability change, negative = cytotoxic: at 92.2 µM (top of the series); note: nearly all actives have a fitted effect of over 55% in size
Method in brief: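 Human neuroblastoma SH-SY5Y cells (1500/well) in complete medium were exposed to compounds for 40 hr at 37 °C; intracellular ATP was then quantified by CellTiter-Glo luminescence after 20 min at room temperature. AC50 came from Hill-equation concentration-response fits.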

[9] = Cell Viability - Renal Proximal Tubule (AID 545); settings: renal proximal tubule cells viability; at 91.7 µM (top of the series), primary cells of rat origin unless noted; note: nearly all actives have a fitted effect of over 40% in size
Method in brief: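 Rat renal proximal tubule primary cells, 1000/well, exposed to compounds for 40 hr at 37 °C in complete medium; cellular ATP read by CellTiter-Glo luminescence. AC50 from concentration-response fitted with standard Hill equation.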

[10] = Cell Viability - Mesenchymal (AID 546); settings: mesenchymal cells viability, qHTS; series mostly up to 91.7 µM;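 note: cells exposed to compound for 40 hours before reading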
Method in brief: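 Human kidney mesenchymal cells from normal renal glomeruli, 1000 cells/well, rested 5 hr at 37 °C, then treated 40 hr at 37 °C in complete medium. Cellular ATP read by CellTiter-Glo luminescence; AC50 from Hill-equation fits.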

[11] = Cellular Toxicity (caspase-3) Jurkat (AID 655); settings: Jurkat caspase-3 activation, luminescence, DMSO = 0%, tamoxifen = 100%; at 92.2 µM (top of the series);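 note: cells exposed to compound for 16 h at 37 °C before reading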
Method in brief: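 Jurkat cells (5000/well) in complete medium exposed 16 h at 37 C; caspase-3/7 activity read by Caspase-Glo luminescence after 20 min at room temperature. Normalized to DMSO and 100 uM tamoxifen; AC50 from Hill fits.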

[12] = Cellular Toxicity (caspase-3) HUV-EC-C (AID 656); settings: HUV-EC-C cells, caspase-3 activation (apoptosis), vehicle = 0, 100 µM tamoxifen = 100%; series mostly up to 92.2 µM
Method in brief: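 HUV-EC-C cells (1000/well) in complete medium, compound-treated 16 h at 37 °C; caspase-3/7 activity read by Caspase-Glo 3/7 luminescence. Normalized to DMSO (basal) and 100 uM tamoxifen (100%); AC50 from Hill-equation concentration-response fits.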

[13] = qHTS Assay for Identification of Small Molecule Inducers of Hypoxia Response (AID 2120; active = well fitted curve in the direction sought with a large enough effect in the signal ratio, with a control signal flat, not every such curve was filed as active; the % refers to the signal ratio; note: 0% is about no effect); settings: hypoxia response reporter cells, beta-lactamase ratio readout; series mostly up to 104 µM
Method in brief: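 HRE-beta-lactamase reporter in CellSensor HRE-bla ME-180 cells, 2500 cells/well in Opti-MEM with 0.5% dialyzed FBS; compounds tested as titration series, 17 h at 37 degrees C. CCF4 substrate 2.5 h at room temperature; AC50 from 460/530 nm ratio.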

[14] = qHTS assay for small molecule agonists of retinoid X receptor alpha signaling (AID 588544); settings: HEK293T RXRa-UAS-bla, beta-lactamase reporter, 18 h; 530 nm emission
[15] = qHTS assay for small molecule antagonists of retinoid X receptor alpha signaling (AID 588546; active = well fitted inhibition curve with a large enough effect in the signal ratio, with a control signal flat, not every such curve was filed as active; the % refers to the signal ratio;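 note: cells stimulated with 9-cis-retinoic acid as agonist; % is set by controls: 0 for no effect and ±100 for the full control effect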); settings: HEK293T RXRa-UAS-bla, beta-lactamase ratio, antagonist mode; measured here: W530 green channel, cytotoxicity proxy
Method in brief: (§1)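 Beta-lactamase reporter inhibition, read as CCF4 fluorescence ratio (ex 405, em 460/530 nm) after 2 h at RT. HEK293T UAS-bla cells, 2500/well, were stimulated with 9-cis-RA at 500 or 100 nM final alongside test compound for 18 h at 37 C.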

[16] = biological target: Retinoic acid receptor RXR-alpha (Homo sapiens) (UniProt P19793); test: as above; settings: HEK293T RXRa-UAS-bla, beta-lactamase ratio, antagonist mode
Retinoic acid receptor RXR-alpha (Homo sapiens), sequence (P19793 whole entry, looked up): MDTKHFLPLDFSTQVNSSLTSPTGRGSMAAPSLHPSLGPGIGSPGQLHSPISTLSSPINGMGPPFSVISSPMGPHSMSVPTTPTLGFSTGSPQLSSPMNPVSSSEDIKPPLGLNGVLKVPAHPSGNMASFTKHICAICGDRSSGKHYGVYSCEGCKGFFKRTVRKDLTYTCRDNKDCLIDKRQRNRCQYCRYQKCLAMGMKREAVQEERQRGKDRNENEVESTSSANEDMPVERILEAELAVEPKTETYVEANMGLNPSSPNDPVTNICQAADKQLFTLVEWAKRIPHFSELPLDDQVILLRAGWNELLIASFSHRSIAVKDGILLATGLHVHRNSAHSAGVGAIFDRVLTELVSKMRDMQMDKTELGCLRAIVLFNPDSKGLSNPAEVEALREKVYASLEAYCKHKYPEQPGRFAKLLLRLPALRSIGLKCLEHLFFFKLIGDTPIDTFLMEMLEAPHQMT
Method in brief: as §1

[17] = biological target: Peroxisome proliferator-activated receptor alpha (Homo sapiens) (UniProt Q07869); test: qHTS assay for small molecule agonists of the peroxisome proliferator-activated receptor alpha (PPARalpha) signaling pathway (AID 651778); settings: PathHunter PPARalpha complementation, chemiluminescence, 6 h; stronger effect = higher value; note: % of control where 0% means no effect
Peroxisome proliferator-activated receptor alpha (Homo sapiens), sequence (Q07869 whole entry, looked up, the tested form may be a part): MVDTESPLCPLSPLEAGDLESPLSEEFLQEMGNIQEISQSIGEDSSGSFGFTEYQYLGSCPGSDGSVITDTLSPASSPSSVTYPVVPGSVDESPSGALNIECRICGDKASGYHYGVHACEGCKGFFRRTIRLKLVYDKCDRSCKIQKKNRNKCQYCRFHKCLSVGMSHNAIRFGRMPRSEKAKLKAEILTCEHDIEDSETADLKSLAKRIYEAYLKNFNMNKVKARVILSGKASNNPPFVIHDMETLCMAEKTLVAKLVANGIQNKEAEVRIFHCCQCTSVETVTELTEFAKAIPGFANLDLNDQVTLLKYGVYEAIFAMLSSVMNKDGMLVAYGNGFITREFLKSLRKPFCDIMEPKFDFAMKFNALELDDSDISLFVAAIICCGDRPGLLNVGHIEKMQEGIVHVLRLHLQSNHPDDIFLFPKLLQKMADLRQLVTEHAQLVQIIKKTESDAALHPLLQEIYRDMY
Method in brief: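 Enzyme-fragment complementation assay in which ligand-bound PPARalpha translocates and forms an active enzyme that generates chemiluminescence. Cells were plated overnight, exposed to compound for 6 hr at 37 C, and then given detection reagent for 60 min at room temperature.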

[18] = qHTS assay for small molecule agonists of the antioxidant response element (ARE) signaling pathway measured by Nrf2-dependant transcriptional activity - cell viability counter screen (AID 720653; active = well fitted curve in the direction sought with a large enough effect in the repeat runs; an effect the other way counts as inactive or inconclusive; note: % is set by controls: 0 for no effect and ±100 for the full control effect); settings: ARE-bla HepG2 viability, CellTiter-Glo ATP luminescence, 16 h; stronger effect = lower value
Method in brief: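 ARE-bla HepG2 cells treated with compounds for 16 h at 37C; this counter screen measures viability as intracellular ATP by CellTiter-Glo luminescence after 30 min at room temperature.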

[19] = qHTS assay for cell viability of HEK293 cells (AID 743288); settings: ATP luminescence (CellTiter-Glo), 18 h; max response: stronger effect = lower value; note: % is set by controls: 0 for no effect and ±100 for the full control effect; nearly all actives have a fitted effect of over 50% in size
Method in brief: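 Parental HEK293 cells, 2,000 per well, preincubated at least 5 h at 37 C, then exposed to compounds in DMSO for 18 h at 37 C. Viability by CellTiter-Glo ATP luminescence after 30 min at room temperature.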

[20] = qHTS assay for cell viability of the p53RE-bla HCT-116 cell line (AID 743292); settings: p53RE-bla HCT-116 viability, ATP luminescence, 16 h; series mostly up to 95 µM; note: % is set by controls: 0 for no effect and ±100 for the full control effect; nearly all actives have a fitted effect of over 55% in size
Method in brief: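 ATP-based luminescence, 16 h compound exposure at 37 C, p53RE-bla HCT-116 cells at 4,000/well.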

| Structure (SMILES) | Potency [1] | Potency [2] | Potency [3] | Potency [4] | activity change, negative = cytotoxicity [5] | Potency [6] | Potency [7] | Potency [8] | activity change, negative = cytotoxicity [9] | outcome [10] | caspase-3 activation [11] | outcome [12] | outcome [13] | max response [14] | max response [15] | max response [16] | max response [17] | max response [18] | max response [19] | Potency [20] |
| --- | --- | --- | --- | --- | --- | --- | --- | --- | --- | --- | --- | --- | --- | --- | --- | --- | --- | --- | --- | --- |
| CCOP(=S)(OCC)Oc1ccc([N+](=O)[O-])cc1 | > 92 µM (inactive) | > 92 µM (inactive) | > 92 µM (inactive) | > 92 µM (inactive) | -19.3% (inactive) | inactive | inactive | inactive | -6.62% (inactive) and -2.54% (inactive) | inactive | -2.23% (inactive) and 0.755% (inactive) | inactive | inactive | -6.89% and 6.11% | 14.9% and 8.35% | 10.9% (inactive) and -20.1% (inactive) | -0.408% (inactive) and 4.67% (inactive) and -3.29% (inactive) | -2.59% (inactive) and 6.4% (inactive) and 13.8% (inactive) | 0.0323% (inactive) and -20.7% (inactive) and -1.59% (inactive) | inactive |
| NC(=S)Nc1ccccc1 | > 92 µM (inactive) | > 92 µM (inactive) | > 92 µM (inactive) | > 92 µM (inactive) | -8.44% (inactive) and 0.7% (inactive) | inactive | inactive | inactive | -4.19% [at 91.7 µM] (inactive) and 2.38% [at 91.7 µM] (inactive) | inactive | 1.95% (inactive) and -1.01% (inactive) | inactive | inactive | -11.1% and -12.4% and -6.79% | -15.9% and -3.13% and -6.62% | 6.2% (inactive) and -12.5% (inactive) and -20.4% (inactive) | -6.31% (inactive) and -5.47% (inactive) and -0.622% (inactive) | -3.66% (inactive) and 8.32% (inactive) and -3.85% (inactive) | -1.42% (inactive) and -0.575% (inactive) and -4.82% (inactive) | inactive |
| [O-][Br+2]([O-])O | > 92 µM (inactive) | > 92 µM (inactive) | > 92 µM (inactive) | > 92 µM (inactive) | 0.18% (inactive) and -3.06% (inactive) | inactive | inactive | inactive | -9.6% (inactive) and -6.64% (inactive) | inactive | -7.93% (inactive) and -8.01% (inactive) | inactive | inactive | 8.99% and 2.4% | -4.01% and -4.2% | 9.17% (inactive) and 7.78% (inactive) | 8.01% (inactive) and -0.25% (inactive) | 3.23% (inactive) and -1.6% (inactive) | -15.7% (inactive) and 1.39% (inactive) | inactive |
| C=CC(N)=O | > 92 µM (inactive) | > 92 µM (inactive) | > 92 µM (inactive) | > 92 µM (inactive) | 5.3% (inactive) and 3.72% (inactive) | inactive | inactive | inactive | 6.17% (inactive) and -0.476% (inactive) | inactive | 0.421% (inactive) and 0.897% (inactive) | inactive | inactive | -5.65% and -3.81% | -10.1% and 0.0016% and -8.94% | 17% (inactive) and -9.44% (inactive) and -5.75% (inactive) | – | -3.97% (inactive) and 4.84% (inactive) and 3.74% (inactive) | -9.64% (inactive) and 2.95% (inactive) and 5.31% (inactive) | inactive |

— PubChem BioAssay (NCATS)
